Results filed as inconclusive are left out. Calls of active or inactive are those of the source. Unless noted, the call rests on the fitted dose curve; in most records, active means well fitted curve in the direction sought with a large enough effect; inconclusive means small, poorly fitted or top-dose-only effect, or another doubt; inactive means no such curve, though single readings can be large; an effect the other way counts as inactive or inconclusive. Where a SMILES comes first, the peptide text is derived from it. [ ]: non-standard residue; d: D form. pGlu = O=C1CC[C@@H](C(=O)O)N1
Key:
[1] = qHTS assay for measurement of the activity of small molecule inhibitors on Zika virus induced Caspase-3 activity in human iPSC derived neural progenitor cells (hNPCs) (AID 1224857); further: nearly all actives have a fitted effect of over 65% in size
In short: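 Human iPSC-derived neural progenitor cells pretreated 1 hr with compounds, then infected with Zika virus (2 FFU/cell) for 6 hours at 37 C. Caspase-3/7 measured by Caspase-Glo luminescence; % inhibition calculated from induction scaled to uninfected (0%) and infected (100%) wells.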

[2] = qHTS assay for measurement of the activity of small molecule inhibitors on Zika virus induced Caspase-3 activity in human astrocytoma cells (AID 1224859)
In short: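 SNB-19 astrocytoma cells, 250/well, pretreated 1 h with compounds, then Zika virus at 2 FFU/cell for 6 h at 37 C; Caspase-Glo 3/7 luminescence after 30 min; percent inhibition normalised to uninfected and infected controls.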

[3] = P-glycoprotein substrates identified in KB-8-5-11 adenocarcinoma cell line, qHTS therapeutic library screen (AID 1346987); further: series mostly up to about 44 µM; nearly all actives have a fitted effect of over 65% in size
In short: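 Luminescence from CellTiter-Glo, read 5 min after addition, quantified survival of KB-8-5-11 (P-gp-overexpressing) cells exposed to compounds for 72 h. AC50 was derived from concentration-response curves.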

[4] = NS1 protein of Zika virus - qHTS assay to identify small molecule inhibitors in human HEK 293 cells (AID 1347053); further: series mostly up to about 46 µM; nearly all actives have a fitted effect of over 55% in size
In short: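 TR-FRET signal from two anti-ZIKV NS1 antibodies quantified NS1 in HEK 293 cells 24 h after MR766 infection at MOI = 0.5; compounds were added 1 h before virus. Uninfected cells and infected cells defined the NS1 normalization range.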

[5] = qHTS of pediatric cancer cell lines to identify multiple opportunities for drug repurposing: Primary screen for SJ-GBM2 cells (AID 1347091)
In short: (§1)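 Eight- or eleven-point concentration series, 48 h treatment at 37 degrees C in growth media; readout CellTiter-Glo luminescence. Potency and efficacy were taken from the concentration-response curves.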

[6] = qHTS of pediatric cancer cell lines to identify multiple opportunities for drug repurposing: Primary screen for A673 cells (AID 1347092); further: nearly all actives have a fitted effect of over 45% in size
In short: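 A673 cells (500-1,000 cells/well) were treated 48 hours at 37 degrees C with compounds at 11-point (0.78 nM to 46 µM) or 8-point (0.59 nM to 46 µM) dilutions. Viability read by CellTiter-Glo luminescence; concentration-response curves fitted.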

[7] = qHTS of pediatric cancer cell lines to identify multiple opportunities for drug repurposing: Primary screen for SK-N-MC cells (AID 1347093); further: series mostly up to about 46 µM
In short: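 Metabolically active cells were quantified by ATP-dependent luminescence (CellTiter-Glo, 15 min at room temperature) following 48 h treatment. Cells had been plated at 500-1,000 per well and settled for 5 h beforehand.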

[8] = qHTS of pediatric cancer cell lines to identify multiple opportunities for drug repurposing: Primary screen for BT-37 cells (AID 1347094); further: series mostly up to about 57 µM
In short: (§2)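 ATP-based luminescence (CellTiter-Glo) quantifies viability after a 48-hour exposure. Compounds are dosed across 8 or 11 final concentrations; DMSO and 2.3 µM bortezomib serve as controls.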

[9] = qHTS of pediatric cancer cell lines to identify multiple opportunities for drug repurposing: Primary screen for NB-EBc1 cells (AID 1347095)
In short: as §2

[10] = qHTS of pediatric cancer cell lines to identify multiple opportunities for drug repurposing: Primary screen for U-2 OS cells (AID 1347096); further: nearly all actives have a fitted effect of over 50% in size
In short: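 Cells (500-1,000/well) in growth media were settled 5 h at 37 degrees C, then given compounds for 48 h. Viability was read as CellTiter-Glo luminescence. Primary runs used MIPE at 11 points (0.78 nM-46 µM) and NPC at 8 points (0.59 nM-46 µM); follow-ups used 11 points.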

[11] = qHTS of pediatric cancer cell lines to identify multiple opportunities for drug repurposing: Primary screen for TC32 cells (AID 1347089); further: nearly all actives have a fitted effect of over 60% in size
In short: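 TC32 cells, 500-1,000/well in growth medium, compound-treated 48 h at 37 °C; viability from CellTiter-Glo luminescence. Primary screen: MIPE 11-point (0.78 nM–46 µM final), NPC 8-point (0.59 nM–46 µM final); confirmatory at 11-point dilutions.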

[12] = qHTS of pediatric cancer cell lines to identify multiple opportunities for drug repurposing: Primary screen for DAOY cells (AID 1347090); further: nearly all actives have a fitted effect of over 55% in size; further: potency means the concentration at half of the fitted maximal effect
In short: as §1

[13] = biological target: Atrial natriuretic peptide receptor 2 (Homo sapiens) (UniProt P20594); test: Natriuretic polypeptide receptor (hNpr2) antagonism - Pilot subtype selectivity assay (AID 1347050; calls by dose curve; further: potency means the concentration at half of the fitted maximal effect)
Chain of Atrial natriuretic peptide receptor 2 (Homo sapiens) (P20594 whole entry, looked up): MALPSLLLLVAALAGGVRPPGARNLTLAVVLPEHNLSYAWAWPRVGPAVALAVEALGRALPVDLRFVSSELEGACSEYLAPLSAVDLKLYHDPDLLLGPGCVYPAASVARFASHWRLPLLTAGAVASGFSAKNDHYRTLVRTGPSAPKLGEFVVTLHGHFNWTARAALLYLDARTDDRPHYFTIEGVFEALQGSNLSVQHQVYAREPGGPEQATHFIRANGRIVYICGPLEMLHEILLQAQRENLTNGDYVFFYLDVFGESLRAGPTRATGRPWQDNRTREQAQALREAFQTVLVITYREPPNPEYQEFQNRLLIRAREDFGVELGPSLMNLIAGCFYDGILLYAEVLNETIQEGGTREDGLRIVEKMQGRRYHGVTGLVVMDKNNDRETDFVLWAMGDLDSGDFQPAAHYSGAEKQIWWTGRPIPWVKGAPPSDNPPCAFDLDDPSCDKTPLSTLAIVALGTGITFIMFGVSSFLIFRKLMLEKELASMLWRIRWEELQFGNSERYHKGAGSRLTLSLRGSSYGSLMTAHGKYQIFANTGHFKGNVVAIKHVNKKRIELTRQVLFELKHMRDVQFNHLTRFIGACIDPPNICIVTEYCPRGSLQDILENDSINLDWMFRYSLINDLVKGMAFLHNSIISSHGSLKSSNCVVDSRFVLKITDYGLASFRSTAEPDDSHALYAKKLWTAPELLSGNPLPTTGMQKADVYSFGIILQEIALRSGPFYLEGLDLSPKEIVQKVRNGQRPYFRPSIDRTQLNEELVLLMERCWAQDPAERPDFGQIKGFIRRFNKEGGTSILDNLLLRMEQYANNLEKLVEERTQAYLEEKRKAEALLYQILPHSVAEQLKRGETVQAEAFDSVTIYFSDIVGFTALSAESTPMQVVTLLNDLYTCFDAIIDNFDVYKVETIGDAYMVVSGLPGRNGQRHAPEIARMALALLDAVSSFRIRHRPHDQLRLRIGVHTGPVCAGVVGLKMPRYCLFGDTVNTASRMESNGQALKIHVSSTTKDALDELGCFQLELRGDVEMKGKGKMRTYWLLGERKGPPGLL
In short: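 Read-out: GloSensor luminescence (CCD imager), baseline vs post-stimulation. HEK293 cells expressing hNpr2; compounds pre-incubated 30-50 min at ambient temperature; hNppC 1 nM final, 20 min.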

[14] = biological target: T1, Tyrosine-protein phosphatase non-receptor type substrate 1 (Homo sapiens) + Leukocyte surface antigen CD47 (Homo sapiens) (UniProt P78324+Q08722); test: CD47-SIRPalpha protein protein interaction - LANCE assay qHTS validation (AID 1347057; active means well fitted curve in the direction sought with a large enough effect in the signal ratio, with a control signal flat, not every such curve was filed as active; the % refers to the signal ratio; further: series mostly up to about 38 µM)
T1 sequence (P78324 whole entry, looked up, the tested form may be a part): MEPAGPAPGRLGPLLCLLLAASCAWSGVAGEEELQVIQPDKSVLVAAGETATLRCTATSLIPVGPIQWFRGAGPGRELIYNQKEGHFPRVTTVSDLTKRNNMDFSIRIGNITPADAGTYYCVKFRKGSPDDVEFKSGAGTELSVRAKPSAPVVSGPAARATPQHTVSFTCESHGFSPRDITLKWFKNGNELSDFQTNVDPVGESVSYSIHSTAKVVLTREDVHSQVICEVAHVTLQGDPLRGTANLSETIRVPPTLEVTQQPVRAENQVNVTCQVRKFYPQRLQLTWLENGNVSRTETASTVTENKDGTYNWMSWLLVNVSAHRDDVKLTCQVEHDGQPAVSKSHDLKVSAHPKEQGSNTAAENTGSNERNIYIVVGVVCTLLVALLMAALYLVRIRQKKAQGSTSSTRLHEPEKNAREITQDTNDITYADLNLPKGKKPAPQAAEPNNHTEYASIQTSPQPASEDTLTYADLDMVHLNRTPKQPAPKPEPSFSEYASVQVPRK
T1 sequence (Q08722 whole entry, looked up, the tested form may be a part): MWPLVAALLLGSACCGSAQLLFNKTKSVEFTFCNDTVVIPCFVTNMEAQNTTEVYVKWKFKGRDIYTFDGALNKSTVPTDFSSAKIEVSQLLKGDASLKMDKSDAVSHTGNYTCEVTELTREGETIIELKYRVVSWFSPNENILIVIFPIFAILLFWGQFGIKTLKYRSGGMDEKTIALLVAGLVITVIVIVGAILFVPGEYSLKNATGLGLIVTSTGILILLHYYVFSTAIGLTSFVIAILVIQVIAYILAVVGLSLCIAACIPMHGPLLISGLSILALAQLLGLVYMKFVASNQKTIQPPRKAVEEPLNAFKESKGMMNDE
In short: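 Inhibition of soluble CD47/SIRPalpha ectodomain association by titrated compounds, measured as 665/615 nm time-resolved FRET ratio after sequential 30 min room-temperature incubations.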

[15] = biological target: T1, Tyrosine-protein phosphatase non-receptor type substrate 1 (Homo sapiens) + Leukocyte surface antigen CD47 (Homo sapiens); test: CD47-SIRPalpha protein protein interaction - Alpha assay qHTS validation (AID 1347059);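 further: bead proximity luminescence from CD47 binding SIRPalpha after compound preincubation with SIRPalpha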
In short: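 In PBS (pH 7.4) with 0.05% IGEPAL CA-630, compound is preincubated with biotin-Avi-SIRPalpha ectodomain before His-CD47 ectodomain and affinity beads are added. Light-protected room-temperature incubations; AlphaScreen readout.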

[16] = biological target: Parathyroid hormone/parathyroid hormone-related peptide receptor (Homo sapiens) (UniProt Q03431); test: qHTS for PTHR1 Agonists: Optimization Screen against the NCGC LOPAC library (AID 1347079);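 further: GloSensor cAMP luminescence in HEK-293 GP2 cells expressing human PTHR1 with IBMX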
Chain of Parathyroid hormone/parathyroid hormone-related peptide receptor (Homo sapiens) (Q03431 whole entry, looked up): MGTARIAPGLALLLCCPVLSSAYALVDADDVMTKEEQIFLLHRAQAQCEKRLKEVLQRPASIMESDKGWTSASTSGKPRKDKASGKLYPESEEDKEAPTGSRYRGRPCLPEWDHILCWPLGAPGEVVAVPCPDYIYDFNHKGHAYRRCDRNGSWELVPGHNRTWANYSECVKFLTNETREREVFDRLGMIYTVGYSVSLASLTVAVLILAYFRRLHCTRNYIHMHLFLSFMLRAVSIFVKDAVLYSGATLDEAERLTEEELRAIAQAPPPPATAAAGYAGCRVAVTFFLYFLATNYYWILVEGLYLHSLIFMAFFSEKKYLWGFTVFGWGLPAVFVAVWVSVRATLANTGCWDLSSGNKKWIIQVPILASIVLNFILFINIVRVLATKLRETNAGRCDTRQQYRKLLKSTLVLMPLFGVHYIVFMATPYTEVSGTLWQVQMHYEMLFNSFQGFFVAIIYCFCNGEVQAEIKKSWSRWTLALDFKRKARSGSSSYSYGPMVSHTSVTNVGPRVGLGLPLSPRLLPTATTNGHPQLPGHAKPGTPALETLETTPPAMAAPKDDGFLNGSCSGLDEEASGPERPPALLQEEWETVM
In short: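 HEK-293 GP2 cells, PTHR1 + GloSensor cAMP; 3000 cells/well, o/n. Luciferin + IBMX 0.5mM each (stock), 1 hr 37C. Cpd titration, 1 hr 37C. Lum after 15 min RT. Ctrl M-PTH(1-15) top 10uM.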

[17] = Natriuretic polypeptide receptor (hNpr1) antagonism - Pilot counterscreen GloSensor control cell line (AID 1347045; calls by dose curve; further: potency means the concentration at half of the fitted maximal effect)
In short: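 Cells were first seeded and incubated overnight at 37C, then loaded with 2% GloSensor substrate for 2 h. Compounds were added for 30 min at room temperature, followed by a baseline read, 50 uM SNP and a final read after 20 min.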

[18] = biological target: Atrial natriuretic peptide receptor 1 (Homo sapiens) (UniProt P16066); test: Natriuretic polypeptide receptor (hNpr1) antagonism - Pilot screen (AID 1347049; calls by dose curve;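 further: HEK293 cells with hNpr1 and GloSensor cGMP luciferase stimulated by 0.1 nM hNppA; agonist-evoked cGMP luminescence read 20 min after hNppA addition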; further: potency means the concentration at half of the fitted maximal effect)
Chain of Atrial natriuretic peptide receptor 1 (Homo sapiens) (P16066 whole entry, looked up): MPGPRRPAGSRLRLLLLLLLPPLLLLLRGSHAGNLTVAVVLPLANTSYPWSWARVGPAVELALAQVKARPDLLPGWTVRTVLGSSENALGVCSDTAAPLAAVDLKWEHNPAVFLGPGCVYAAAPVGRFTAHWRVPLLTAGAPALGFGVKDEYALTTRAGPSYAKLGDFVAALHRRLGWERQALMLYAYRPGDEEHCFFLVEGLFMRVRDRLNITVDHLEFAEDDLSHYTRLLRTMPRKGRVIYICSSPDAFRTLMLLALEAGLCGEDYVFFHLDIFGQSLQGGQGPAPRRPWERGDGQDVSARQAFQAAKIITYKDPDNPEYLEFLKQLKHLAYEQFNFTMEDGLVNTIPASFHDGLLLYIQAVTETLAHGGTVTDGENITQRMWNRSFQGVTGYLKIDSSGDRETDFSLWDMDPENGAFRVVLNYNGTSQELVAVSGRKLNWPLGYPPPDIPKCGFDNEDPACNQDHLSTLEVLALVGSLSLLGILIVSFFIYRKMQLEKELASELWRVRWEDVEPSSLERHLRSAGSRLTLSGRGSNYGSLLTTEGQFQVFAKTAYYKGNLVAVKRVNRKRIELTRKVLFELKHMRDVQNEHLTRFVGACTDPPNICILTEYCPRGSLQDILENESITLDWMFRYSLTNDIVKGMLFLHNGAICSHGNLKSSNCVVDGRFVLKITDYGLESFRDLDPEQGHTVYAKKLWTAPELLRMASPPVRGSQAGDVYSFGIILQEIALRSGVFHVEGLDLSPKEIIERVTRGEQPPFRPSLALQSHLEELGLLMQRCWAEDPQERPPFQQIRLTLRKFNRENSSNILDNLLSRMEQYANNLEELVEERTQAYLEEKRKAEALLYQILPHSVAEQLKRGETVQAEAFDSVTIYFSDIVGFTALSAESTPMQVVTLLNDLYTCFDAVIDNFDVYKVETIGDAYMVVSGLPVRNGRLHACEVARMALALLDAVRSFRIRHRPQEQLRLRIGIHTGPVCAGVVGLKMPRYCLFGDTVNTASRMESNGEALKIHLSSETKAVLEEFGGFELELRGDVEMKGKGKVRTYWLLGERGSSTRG
In short: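 Cells expressing receptor plus cGMP biosensor are seeded and incubated overnight at 37C, then loaded with GloSensor reagent (2% final) at room temperature for 2 h. Library compounds go on for 30 min. A pre-read precedes agonist (hNppA, 0.1 nM final) and a 20-min readout.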

[19] = biological target: T1, Tyrosine-protein phosphatase non-receptor type substrate 1 (Homo sapiens) + Leukocyte surface antigen CD47 (Homo sapiens); test: CD47-SIRPalpha protein protein interaction - HTRF assay qHTS validation (AID 1347058; active means well fitted curve in the direction sought with a large enough effect in the signal ratio, not every such curve was filed as active; the % refers to the signal ratio; further: series mostly up to about 38 µM)
In short: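 Soluble extracellular domains (6His-CD47, Avi-tag-biotinylated SIRPalpha) in PBS pH 7.4 with 0.05% IGEPAL CA-630. Compounds were preincubated 30 min at RT with CD47 and anti-His-Eu, then SIRPalpha and SAV-XL665 were added. TR-FRET 665/615 ratio.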

Measured: Potency

C[C@]12CCC(=O)C=C1CC[C@@H]1[C@@H]2[C@@H](O)C[C@@]2(C)[C@H]1CC[C@]2(O)C(=O)COC(=O)CCC(=O)O
inactive: [1] | [2] | [3] | [4] | [5] | [6] | [7] | [8] | [9] | [10]

CC1(C)S[C@@H]2[C@H](NC(=O)C(c3ccccc3)S(=O)(=O)O)C(=O)N2[C@H]1C(=O)O (stereo partly drawn)
inactive: [1] | [2] | [3] | [11] | [12] | [5] | [7] | [8] | [9]

OC1(c2ccc(Cl)cc2)CCNCC1
inactive: [1] | [2] | [4] | [11] | [12] | [5] | [6] | [7] | [8] | [9] | [10]

O=C1NC(=O)/C(=C/c2ccc3c(c2)OC(F)(F)O3)S1
inactive: [1] | [2] | [13] | [4] | [14] | [15] | [16]

COC(=O)/C=C(/C)N
inactive: [1] | [2] | [4] | [11] | [12] | [5] | [6] | [7] | [8] | [9] | [10]

CC(C)NC(=O)c1ccc(C=O)cc1
inactive: [1] | [2] | [4] | [11] | [12] | [5] | [6] | [7] | [8] | [9] | [10]

O=C1c2ccccc2CCc2ccccc21
inactive: [1] | [2] | [4] | [11] | [12] | [5] | [6] | [7] | [8] | [9] | [10]

CC(C)N(CCC(=O)c1ccc2ccccc2c1)Cc1ccccc1
active: [17] 13.1 µM | [18] 13.5 µM
inactive: [1] | [2] | [14] | [19] | [15] | [16]

O=[N+]([O-])c1ccc(-c2nc(-c3ccc(F)cc3)c(-c3ccncc3)[nH]2)cc1
inactive: [1] | [2] | [18] | [13] | [4] | [14] | [16]

Cc1cccc(N(C)C(=S)Oc2ccc3c(c2)C2CCC3C2)c1 (stereo not drawn)
active: [12] 26.6 µM
inactive: [1] | [2] | [4] | [11]

Cc1cc(O)c2c(O)c3c(O)cccc3cc2c1
inactive: [1] | [2] | [4] | [11] | [12] | [5] | [6] | [7] | [8] | [9]

COc1c(N2C[C@@H]3CCCN[C@@H]3C2)c(F)cc2c(=O)c(C(=O)O)cn(C3CC3)c12
inactive: [1] | [2] | [4] | [11] | [12] | [5] | [6] | [7] | [8] | [9] | [10]

CCOC(=O)N1CCC(n2c(=O)[nH]c3cc(Cl)ccc32)CC1
inactive: [1] | [2] | [4] | [11]

CC(COc1ccccc1)NN (stereo not drawn)
inactive: [1] | [2] | [4] | [11] | [12] | [5] | [6] | [7] | [8] | [9] | [10]

CCNC(=O)[C@@H]1CCCN1C(=O)[C@H](CCCN=C(N)N)NC(=O)[C@H](CC(C)C)NC(=O)CNC(=O)[C@H](Cc1ccc(O)cc1)NC(=O)[C@H](CO)NC(=O)[C@H](Cc1c[nH]c2ccccc12)NC(=O)[C@H](Cc1cnc[nH]1)NC(=O)[C@@H]1CCC(=O)N1 ([pGlu]HWSYGLRP-NHEt)
inactive: [1] | [2] | [4] | [11] | [12] | [5] | [6] | [7] | [8] | [9] | [10]

C[C@@H]1CCC[C@H](C)N1CCCC(O)(c1ccccc1)c1ccccn1 (stereo partly drawn)
inactive: [1] | [2] | [4] | [11] | [12] | [5] | [6] | [7] | [8] | [9] | [10]

NC(=O)NC1N=C([O][Al])NC1=O (stereo not drawn)
inactive: [1] | [2] | [4] | [11] | [12] | [5] | [6] | [7] | [8] | [9]

COc1ccc(CCC(C)=O)cc1
inactive: [1] | [2] | [4] | [11] | [12] | [5] | [6] | [7] | [8] | [9] | [10]

COc1cccc2c1[C@@H]1CN(CCCCn3c(=O)[nH]c4c(sc5ncc(-c6ccccc6)nc54)c3=O)C[C@@H]1CO2
inactive: [1] | [2] | [17] | [18] | [13] | [4] | [14] | [15] | [16]

O=C(O)c1cn(C2CC2)c2cc(Cl)c(F)cc2c1=O
inactive: [1] | [2] | [4] | [11] | [12] | [5] | [6] | [7] | [8] | [9] | [10]

CCC1(c2cnc[nH]2)Cc2ccccc2C1
inactive: [1] | [2] | [4] | [11] | [12] | [5] | [6] | [7] | [8] | [9]

CCN(CC)CCN
inactive: [1] | [2] | [4] | [11] | [12] | [5] | [6] | [7] | [8] | [9]

Clc1ccc2c(c1)N=C(N1CCNCC1)c1ccccc1N2
active: [13] 14.7 µM
inactive: [1] | [2] | [18] | [4] | [14] | [19] | [15] | [16]

Reference: PubChem BioAssay (NCATS)
